High-throughput results (PubChem BioAssay)
NSD2 HMT inh – inhibitors of human histone methyltransferase NSD2. O96028. NSD2 peptide methylation, AlphaScreen, 120 min. inhibition, % at 12.5 µM. 310,000 compounds, 0.54% hits. AID 743445; in the data active means inhibition above about 50%
CASP6 VEID inh – caspase-6 (human) enzyme inhibition; P55212; purified caspase-6, Z-VEID-R110 cleavage fluorescence; inhibition, % at 12.5 µM; 350,000 compounds, 0.53% hits;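 active means mean inhibition across replicates at least about 35%, with every replicate also reaching that limit, limit read from the data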
Target sequence (P55212 24-179 limits assumed): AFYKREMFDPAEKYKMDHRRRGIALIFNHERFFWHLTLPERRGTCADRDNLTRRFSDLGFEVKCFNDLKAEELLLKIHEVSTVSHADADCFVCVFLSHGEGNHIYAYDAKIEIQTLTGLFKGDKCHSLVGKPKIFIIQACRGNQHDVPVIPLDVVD
Target sequence (P55212 194-293 limits assumed): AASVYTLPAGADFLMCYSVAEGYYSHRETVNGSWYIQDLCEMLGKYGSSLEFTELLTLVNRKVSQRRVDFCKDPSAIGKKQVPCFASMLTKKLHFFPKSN
ARNT TACC3 PPI – ARNT/TACC3 interaction disruption | AID 623870 | Q9Y6A5 | AlphaScreen His-ARNT PAS-B/GST-TACC3 binding, luminescence; TACC3 fragment carries E629A point mutation | inhibition, % at 9.99 µM | 390,000 compounds, 0.66% hits;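 active means mean inhibition of replicates at least 50% and at least half of replicates each reaching 50%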
SIRT5 inh – blocks human SIRT5 desuccinylation of peptide; inhibition, % at 15 µM; 330,000 compounds, 1.1% hits; Purified SirT5, succinyl-peptide AMC, trypsin-coupled fluorescence; AID 652115; in the data active means inhibition above about 15%
Target sequence (Q9NXA8 whole entry, looked up): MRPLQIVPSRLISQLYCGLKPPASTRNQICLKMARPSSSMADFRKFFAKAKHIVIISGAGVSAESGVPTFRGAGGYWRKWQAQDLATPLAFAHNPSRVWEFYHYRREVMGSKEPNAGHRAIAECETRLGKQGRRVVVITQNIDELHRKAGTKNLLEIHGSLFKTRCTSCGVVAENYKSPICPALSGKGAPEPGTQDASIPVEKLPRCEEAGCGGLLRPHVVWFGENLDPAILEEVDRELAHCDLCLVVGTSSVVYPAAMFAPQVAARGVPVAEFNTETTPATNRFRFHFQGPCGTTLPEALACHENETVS
PfHsp90 yeast 2 – inhibits growth of yeast expressing Plasmodium falciparum Hsp90; inhibition, % at 9.4 µM; 310,000 compounds, 0.32% hits; S. cerevisiae expressing PfHsp90, BacTiter-Glo ATP, 48 h; yeast lacking PDR1 and PDR3 efflux regulators;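 active means every replicate shows inhibition above about 80%, whatever the replicate mean, limit read from the data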
AlphaScreen art – AlphaScreen assay artifact in NSD2 counter-screen; shares compounds with NSD2 HMT inh; AlphaScreen artifact counterscreen, preloaded methylated H4 peptide; AC35, µM (series often up to 10 µM); 1,500 compounds, 9.4% hits; call rule not given here
A number is an active result; - = inactive; . = no result shown; + = active, no number. Hits are enriched below; roughly 2.1% of the tested compounds scored in any of these assays.

SMILES	NSD2 HMT inh	CASP6 VEID inh	ARNT TACC3 PPI	SIRT5 inh	PfHsp90 yeast 2	AlphaScreen art
COc1ccc2c(c1)Cc1sc(NC(C)=O)nc1-2	94.5	.	.	.	.	-
O=C(c1ccc2c(c1)OCO2)C1CCCN(Cc2ccc3cccc(F)c3n2)C1 (stereo unspecified)	51.2	.	.	.	-	-
CC(c1ccccc1)N1C(=O)c2cccnc2C1=O (stereo unspecified)	-	-	-	-	-	.
O=C1/C(=C/c2ccc(O)c(O)c2)SC(=S)N1Nc1ccccc1	88.1	.	-	.	-	2.35µM
O=C(CCn1c(=O)oc2ccccc21)NCCN1CCc2ccccc2C1	-	.	-	.	-	.
NNC(=O)c1ccc(CSc2cccc3cccnc23)cc1	-	-	-	-	-	.
CN1CCN(C(=O)c2cccc(-c3ccc4nncn4c3)c2)CC1	-	-	.	-	.	.
O=S1c2ccccc2Oc2ccccc21	-	-	-	-	-	.
O=C(c1coc(=O)c(Br)c1)N1CCOCC1	140.6	.	-	.	-	-
COc1ccc(/C=C2\N=C(C(C)(C)C)OC2=O)c(OC)c1	91.0	-	-	-	-	-
O=C(O)C1CC(c2ccccc2F)=NO1 (stereo unspecified)	108.4	.	.	.	-	-
Cc1nnc2sc(SCc3ccc(Cl)cc3)nn2c1=O	.	.	-	.	-	.
CC(=O)NC1=NN(C(C)=O)C(C)(c2cccc([N+](=O)[O-])c2)S1 (stereo unspecified)	99	-	-	-	-	-
CC(=O)c1c(C)[nH]c(C(=O)Nc2ccc(C)cc2Br)c1C	72	-	-	-	-	-
COc1cccc(CN2[C@H](CO)[C@@H](c3ccccc3)C23CN(C(=O)C2CCOCC2)C3)c1	.	-	.	-	.	.
CC(=O)c1c(C)nc(-c2ccc(Cl)cc2)nc1N=CN(C)C	65.8	.	-	.	-	-
Oc1ccc(-c2csc(Nc3cccc4ccccc34)n2)cc1O	50.7	43.1	-	-	-	-
COCC(=O)Nc1ccc2c(c1)[C@@H]1C[C@@H](CC(=O)NCC3CC3)O[C@H](CO)[C@@H]1O2	.	-	-	-	.	.
CC1CC(C)CN(S(=O)(=O)c2ccc(C(=O)Nc3nnc(C4CC4)o3)cc2)C1 (stereo unspecified)	-	-	-	-	-	.
CCCOc1ccc(-c2nc(SCc3ccccc3)[nH]c(=O)c2C#N)cc1OC	66.1	-	-	-	-	-
CNC[C@H]1Oc2ccc(N)cc2C(=O)N([C@@H](C)CO)C[C@@H]1C	.	-	.	.	.	.
Cc1noc(C)c1NC(=O)N(C)C[C@H]1Oc2ccc(NC(=O)NC3CCCCC3)cc2CC(=O)N([C@H](C)CO)C[C@@H]1C	.	-	-	-	.	.
O=C(C[C@H]1C[C@H]2c3cc(NC(=O)C4CCC4)ccc3O[C@H]2[C@@H](CO)O1)NCc1ccc(-c2ccccc2)cc1	.	-	-	.	.	.
CCCC1Nc2ccc(C(=O)O)cc2C2C=CCC12 (stereo unspecified)	92	.	-	.	-	-
Cc1noc(C)c1S(=O)(=O)N(C)C[C@@H]1OCCCC[C@@H](C)Oc2ccc(NC(=O)CCCN(C)C)cc2C(=O)N([C@H](C)CO)C[C@H]1C	.	-	-	-	.	.
SMILES	NSD2 HMT inh	CASP6 VEID inh	ARNT TACC3 PPI	SIRT5 inh	PfHsp90 yeast 2	AlphaScreen art
CCCCn1c(NC(=O)c2ccccc2Cl)c(C#N)c2nc3ccccc3nc21	113.8	.	-	.	77.8	-
O=C(O)C1C2C=CC(C2)C1C(=O)NCCCN1CCCC1=O (stereo unspecified)	-	-	-	-	-	.
N#Cc1cccc(N=c2ssnc2Cl)c1	-	.	.	-	-	.
COc1ccc(COc2ncnc3ccc(Br)cc23)cc1F	122	-	-	-	-	-
O=C1C=C(N2CCOCC2)c2ccccc2C1=O	+	100	.	-	-	-
Cc1ccc(S(=O)(=O)NC(C(=O)N2CCN(S(=O)(=O)c3cccc(F)c3)CC2)C(C)C)cc1 (stereo unspecified)	93.9	-	.	-	-	-
CCOc1ccc(NC(=S)N2CCC(NC(=O)C3CCCCC3)CC2)cc1	57	-	-	-	-	-
CC(=O)NC1=NC(=O)/C(=C/c2cc(C)n(-c3cccc(C(=O)O)c3)c2C)S1	131	67	-	20	-	-
O=C(Nc1ccc2c(c1)[C@H]1C[C@@H](CC(=O)N3CCOCC3)O[C@@H](CO)[C@H]1O2)c1cccnc1	.	-	-	-	.	.
CC1=NOC(=O)/C1=C\c1ccc(-c2ccc(Br)cc2)o1	69.4	-	-	-	104.8	-
NC(=O)c1cc(N)ccc1N1CCCCC1	-	-	.	-	-	.
O=C(O)COc1ccccc1/C=N/Nc1ccc(S(=O)(=O)Nc2ccc(Cl)cc2)cc1[N+](=O)[O-]	50	-	-	-	-	-
O=C(c1ccccn1)N1CC(=O)N2[C@H](CO)[C@H](c3ccc(C#Cc4ccccc4)cc3)[C@@H]2C1	.	-	.	-	.	.
CC(C)C#Cc1ccc2c(c1)O[C@@H](CN(C)Cc1ccncc1)[C@H](C)CN([C@@H](C)CO)S2(=O)=O	.	.	-	.	.	.
COC(=O)c1sc(N)c(C(=O)OC)c1COC(=O)c1c(C)noc1C	-	.	-	.	.	.
COCC#Cc1ccc([C@@H]2[C@@H](CO)N3CCCCN(Cc4cccnc4)C[C@@H]23)cc1	.	-	-	-	.	.
CCOC(=O)c1ccc(S(=O)(=O)N2CCN(c3ccccn3)CC2)cc1	50.6	-	-	-	-	-
C=CCc1cc(/C=C/c2nc(O)c([N+](=O)[O-])c(=O)[nH]2)cc(OC)c1O	78.0	39.0	-	-	-	-
CNCc1ccccc1Sc1cc(O)ccc1O	-	.	-	.	-	.
Cc1cccc(NCCNc2cccc(C)c2)c1	55.9	.	-	.	-	-
CCNCCC(CCC(C)C)c1ccc2c(c1)OCO2 (stereo unspecified)	56.9	-	-	.	-	-
CC(=O)c1ccc2c(c1)C1C=CCC1C(c1cc3c(cc1Br)OCO3)N2 (stereo unspecified)	.	-	-	.	-	.
O=c1cc(OCc2ccccc2)cc[nH]1	81.6	-	-	-	-	-
COc1cc(NS(=O)(=O)c2ccc(NC(=S)NC(=O)/C=C/c3ccco3)cc2)ncn1	149.5	-	-	-	-	-
O=[N+]([O-])c1ccccc1NC(=S)N/N=C/c1ccc(O)c(O)c1	117	53	-	-	-	1.8µM
SMILES	NSD2 HMT inh	CASP6 VEID inh	ARNT TACC3 PPI	SIRT5 inh	PfHsp90 yeast 2	AlphaScreen art
O=C(c1ccccc1)N1CC2(C1)[C@H](c1ccccc1)[C@@H](CO)N2C(=O)CC1CC1	.	-	.	-	.	.
CC(=O)N1CC[C@@H]2[C@H]1c1cc(C#Cc3cccnc3)ccc1N[C@@H]2CO	.	-	-	-	.	.
O=S(=O)(Nc1cc(Sc2cccc3cccnc23)c(O)c2ccccc12)c1ccccc1	56	-	.	-	.	-
CCCC#Cc1ccc([C@@H]2[C@H](CO)N3C(=O)CN(S(=O)(=O)Cc4ccccc4)C[C@@H]23)cc1	.	-	.	-	.	.
O=C(C[C@@H]1C=C[C@H](NC(=O)c2ccc(F)cc2)[C@@H](CO)O1)NCCc1ccccc1	.	-	-	-	.	.
O=C(O)c1ccc(-n2cccc2/C=C2/NC(=O)N(c3ccccc3)C2=O)cc1	101	70	-	25	-	-
Cc1cc(SCC(=O)c2ccc(O)c(O)c2)nc2ccccc12	67	-	-	-	.	-
